Most compounds without a hit are left out; they make up all but 13% or so of the library.
HCV inhibitor = HCV inhibition; Huh7.5.1 HCVcc-Cre infection, luciferase reporter, 44 h; Potency, µM (titrated, usually from 41.8 µM), without a hit: top-dose activity change, negative = inhibition, most hits filed as inhibitors; actives 3.4% (n = 340,000); AID 651820; active = well fitted inhibition curve with a large enough effect; inconclusive = small, poorly fitted or top-dose-only effect, or another doubt; inactive = no such curve, though single readings can be large or run the other way; also: potency is read from the fitted curve at half-maximal effect; % is scaled to controls: 0 for no effect and ±100 for the full control effect
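Cells seeded at 1,000/well and cultured 4 h, then compounds added followed by HCVcc-Cre virus (~0.5 moi). After 44 h further culture, luciferase substrate was added, plates held 15 min at room temperature, and luminescence read for 15 sec.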
Marburg entry inh = inhibitors of Marburg virus binding or cell entry; Marburg virus pseudotyped entry inhibition, cell reporter; Potency, µM (top dose mostly 37.8 µM), for inactives: at the top dose activity change, negative = inhibition, usual class: inhibitors; actives 1.8% (n = 300,000); calls by dose curve; tested in HEK293 cells; also: potency is read from the fitted curve at half-maximal effect; % is scaled to controls: 0 for no effect and ±100 for the full control effect
FMDV inh = foot and mouth disease virus antiviral activity; Potency, µM (doses to about 57.9 µM), for inactives: top-dose activity change, negative = inhibition, usual class: inhibitors; AID 1159524; actives 1.2% (n = 410,000); FMDV antiviral cell-based qHTS; calls by dose curve; tested in HEK293T cells; also: read-out not given here; potency is read from the fitted curve at half-maximal effect; % is scaled to controls: 0 for no effect and ±100 for the full control effect; nearly all actives have a fitted effect of over 45% in size
CHX counter = counter-screen hit for Shiga toxin inhibitors, cycloheximide | cell reporter, cycloheximide protein synthesis inhibition counterscreen | max response, % | actives 12% (n = 300,000) | AID 2314; in the data active = max response mostly above about 13%, no sharp cut-off; inactive = mostly below about 14%; also: read at 38.3 µM for the half of the compounds with a filed dose; 0% is about no effect
Shiga toxin inh = blocks Shiga toxin action in Vero cells; Vero cells, Shiga toxin protein synthesis inhibition reporter; inhibition, % at 38.7 µM; actives 9.2% (n = 290,000); AID 2315; in the data active = inhibition mostly above about 28%, no sharp cut-off; inactive = mostly below about 43%; also: 0% is about no effect
Lassa entry inh = blocks Lassa virus binding to or entry into cells. Lassa virus pseudotype entry inhibition, cell reporter. Potency, µM (highest dose often 37.9 µM), for inactives: at the top dose activity change, negative = inhibition, usual class: inhibitors. actives 1.2% (n = 300,000). AID 540256; calls by dose curve; tested in HEK293 cells; also: potency is read from the fitted curve at half-maximal effect; % is scaled to controls: 0 for no effect and ±100 for the full control effect; nearly all actives have a fitted effect of over 50% in size
An asterisk follows results filed as active; ? = inconclusive; . = not tested or not shown; ! = not confirmed by another sample; [ ] = dose if it differs, or a comment.

SMILES | HCV inhibitor | Marburg entry inh | FMDV inh | CHX counter | Shiga toxin inh | Lassa entry inh
COCCNc1oc(-c2ccccc2Cl)nc1C#N | -17% | -7% | 24% | 20 | 46 | .
COc1ccc2cc(CN(CC3CCCO3)C(=O)Nc3ccccc3OC)c(=O)[nH]c2c1 (stereo not drawn) | ? | ? | -14% | 8 | -17 | .
CC1CCN(CC(=O)N2CCCc3c2c(=O)oc2ccc(OCc4ccccc4)cc32)CC1 | ? | 7.1µM* | ? | -6 | -14 | 0.63µM*!
COc1ccc(C2c3ccc4ccccc4c3Oc3ncn(CCCN(C)C)c(=N)c32)cc1 (stereo not drawn) | ? | 1.8µM* | 1% | -7 | -11 | ?
C/C(=N\NC(=O)CC(C)C)c1ccc(Cl)c(Cl)c1 | -16% | ? | 22% | 9 | 3 | -26%
COc1cccc(C(=O)NCCc2csc(-c3ccc(Cl)cc3)n2)c1 | . | . | ? | . | . | 10%[46.1 µM]
CCc1cc(C(=O)OC)c(NC(=O)CC2SC(=NC)N(C)C2=O)s1 (stereo not drawn) | 16µM* | -10%[46.1 µM] | 5% | -3 | -2 | 13%[46.1 µM]
COc1ccc(NC(=S)NCc2ccccc2)c(OC)c1 | -1% | 19%[46.1 µM] | 22% | -1 | -9 | 24%[46.1 µM]
CCC(=O)N1CCN(c2ccc(NC(=O)COc3cccc(C)c3C)cc2)CC1 | -16% | -6%[46.1 µM] | -27% | -1 | -1 | ?
Cc1ccccc1-c1nc(S(=O)(=O)c2ccc(Br)cc2)c(NCc2cccnc2)o1 | 11µM* | ? | 17% | 8 | 17 | -14%
Cn1c(=O)c(-c2cc(Br)ccc2N)nc2ccccc21 | -20% | 28% | 47% | 33* | 60 | 13%
COc1ccc(/C=N/Nc2nc3ccccc3[nH]2)cc1OC | -12% | ? | -17% | 32* | 73* | 2%
C=C(C)CNC(=O)CCc1nnc(Cc2cccc(C(F)(F)F)c2)o1 | 2% | ? | 17% | 44* | 123* | 13%[46.1 µM]
COc1ccc(OCC(=O)N2CCN(c3nnc(-c4ccccc4)c4ccccc34)CC2)cc1 | 18µM* | ? | ? | 1 | -4 | ?
Cc1nn2c3c(cnc2c1-c1ccccc1)C(=O)CCC3 | -18% | -1% | 12% | 2 | 5 | 1%
C/C(=N/NC(=O)CNC(=O)c1cccnc1)c1ccc(Cl)cc1 | -3% | . | -4% | -5 | -3 | .
COc1ccc(N2CCN(C(=O)c3cc4c(s3)-c3ccccc3OC4)CC2)cc1 | 14% | 21%[46.1 µM] | -2% | 1 | 26 | .
CCN1CCN(C(=O)/C=C/c2ccc(C(C)C)cc2)CC1 | -17% | ? | 32% | . | . | -1%[46.1 µM]
CCCn1c(NCc2ccc(N(C)C)cc2)nc2ccccc21 | -24% | . | 16% | 21 | 5 | .
Cc1cc(C(=O)CN2C(=O)NC3(CCCc4ccccc43)C2=O)c(C)n1Cc1ccccc1 (stereo not drawn) | ? | -12% | -13% | 25* | 20 | 11%
CCOc1cc(CNc2ccc(N3CCOCC3)cc2)cc(Br)c1OCC | ? | -13% | ? | -3 | -12 | -30%
COc1ccc(Oc2nc3c(c(=O)n(C)c(=O)n3C)n2Cc2cccc(OC)c2)cc1 | 15% | -4% | ? | -1 | -22 | ?
Cc1cc(C)n(-c2nc(-c3ccccc3)cs2)n1 | ? | 5%[46.1 µM] | 55% | 35 | 112* | 26%
O=C(Nc1ccccc1[N+](=O)[O-])c1cc2ccccc2nc1Cl | -3% | . | -5% | 19 | 20 | .
COc1ccc(N2CCN(c3nc4cc(C)ccc4cc3C=O)CC2)cc1 | 11µM* | -19%[46.1 µM] | -19% | -9 | 2 | -12%
SMILES | HCV inhibitor | Marburg entry inh | FMDV inh | CHX counter | Shiga toxin inh | Lassa entry inh
O=C(C1CCN(C2CCN(Cc3ccc4c(c3)CCO4)CC2)CC1)N1CCCC1 | ? | 4.5µM* | -24% | -3 | -16 | -5%[46.1 µM]
O=C(NCc1ccccc1)C1CCN(S(=O)(=O)c2ccc3c(c2)CCCN3C(=O)C2CCC2)CC1 | . | . | -24% | . | . | ?
O=C(NNC1=Nc2ccccc2SC1)c1cccc([N+](=O)[O-])c1 | -20% | ? | -5% | 0 | 14 | ?
CCNc1nc2c(c(=O)n(C)c(=O)n2C)n1Cc1ccc(Cl)cc1 | 3.5µM* | . | 0% | 1 | -6 | .
COc1ccccc1Cn1c(=O)c2ccccc2n2c(SCc3csc(C)n3)nnc12 | -14% | -18% | . | 10 | 20 | 13%
Cn1cc(/C=C(\C#N)C(=O)Nc2ncc(Cc3cccc(Cl)c3)s2)c2ccccc21 | -17% | -3% | . | 5 | -4 | .
CCN(C(=O)CSc1nc2ccccc2n1CC(=O)Nc1ccc(F)cc1F)c1ccccc1 | . | . | 5% | . | . | 11µM*
COc1cccc(/C=C/C(=O)c2ccc3c(c2)OCCO3)c1OC | -11% | ? | -1% | 47* | . | ?
COc1cccc(N(C(=O)c2nc3nccc(C)n3n2)c2nc3ccccc3s2)c1 | -16% | ? | 3% | 27* | 67 | ?
COc1ccc(N2CCN(C(=O)CCc3nnc4n(C)c(=O)c5sccc5n34)CC2)cc1 | . | 1%[46.1 µM] | -17% | . | . | -3%[46.1 µM]
Cc1ccnc2nc(C(=O)NC3=NCCS3)nn12 | 4% | 7% | 12% | 3 | 12 | 0%
CCc1cc(C(=O)N2CCCC(C(=O)c3ccc(Oc4ccccc4)cc3)C2)n(C)n1 (stereo not drawn) | ? | 11µM* | ? | -2 | -4 | -19%[46.1 µM]
CCOC(=O)C(C)Sc1nc(-c2cccs2)ccc1C#N (stereo not drawn) | 14µM* | -1% | -7% | 25* | 104 | -27%
Cc1cc(C)n(CCC(=O)N/N=C/c2ccccc2O)n1 | ? | -18% | -7% | 10 | 8 | ?
CCNC(=S)NN=C1CCC(C(C)(C)C)CC1 (stereo not drawn) | 7% | 3% | -2% | 11 | 13 | -2%
CCCc1cc(NCc2ccccn2)n2nc(C)c(-c3ccccc3)c2n1 | ? | ? | -13% | -1 | 2 | ?
COc1cccc(/C=C2\SC(=S)N(CCC(=O)Nc3ccc(O)cc3)C2=O)c1 | ? | . | 38% | 30* | 47* | .
CCc1ccc(N2C(=O)C3C4C=CC(CC4)C3C2=O)cc1 (stereo not drawn) | 1% | . | 21% | 12 | 48* | .
COc1ccc(CCN(C)C(=O)c2cccc(S(=O)(=O)N3CCN(c4ccc(F)cc4)CC3)c2)cc1OC | 2.8µM* | . | ? | . | . | .
O=C(CNC(=O)c1ccco1)NCC(=O)OCc1cccc(C(=O)Oc2ccccc2)c1 | -4% | 18% | 14% | 13* | 42* | ?
Cc1cccc(N/C(N)=N/c2nc(C)cc(=O)[nH]2)c1 | 18% | -1%[46.1 µM] | -5% | -1 | -1 | -14%[46.1 µM]

Screening data from PubChem.
